# Measurements taken from PubChem BioAssay AID720565 (National Center for Advancing Translational Sciences (NCATS), 2013).
# Records with an inconclusive call do not appear. Activity calls are given as the source filed them. The call rests on the fitted dose curve; in most records, active means well fitted activation curve with a large enough effect; inconclusive means small, poorly fitted or top-dose-only effect; inactive means no such curve, though single readings can be large or run the other way.
# Experiment: qHTS for small molecules that induce genotoxicity in ELG1 expressing cells: Confirmatory Assay for Cherry-picked Compounds; further: nearly all actives have a fitted effect of over 35% in size; on activation: % of control where 0% means no effect
# Settings: ELG1-luciferase reporter cells, luminescence, 16 h; series mostly up to 46.1 µM; activation: at the top concentration
# Procedure, shortened: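 Cells carrying the ELG1-luciferase reporter were exposed to compound for 16 hr at 37 C, 5% CO2, at 2,000 cells per well. Rise in luciferase activity, read with ONE-Glo after 30 min at room temperature, indicates genotoxic stress.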
# Potency means the concentration at half of the fitted maximal effect.
Compound,Potency,activation
Fc1ccc2cc(CCO[C@H]3CCCCO3)ncc2c1,3.97 µM (active),–
N#Cc1ccsc1NC(=O)CSc1nncs1,12.5 µM (active),–
O=C(CSc1ncnc2sccc12)N1CCCCC1,15.8 µM (active),–
COc1cccc2c1C(=O)/C(=C\c1ccc(N(C)C)cc1)C2,3.15 µM (active),–
C[C@@H]1CC2[C@@H]3CCC4=CC(=O)C=C[C@]4(C)[C@@]3(F)[C@@H](O)C[C@]2(C)[C@@]1(O)C(=O)NCCCCCCOC[C@H]1O[C@@H](n2cnc3cc(Cl)c(Cl)cc32)[C@@H]2OC(C)(C)O[C@@H]21 (some centres not stated),2.29 µM (active),–
CCn1c(C)cc(C(=O)COC(=O)c2cccnc2SC)c1C,9.96 µM (active),–
Cc1ccnc(NC(=S)N2CCN(c3ccc(N)cc3)CC2)c1,14.1 µM (active),–
Cc1c(C(=O)Nc2nccs2)oc2ccc(Br)cc12,11.2 µM (active),–
COc1ccc([C@H]2Cc3cc(O)cc(O)c3C(=O)O2)cc1O,11.2 µM (active),–
O=C(NC1CCCC1)c1cc(-c2cccs2)on1,15.8 µM (active),–
O=C(Nn1c(SCc2ccc([N+](=O)[O-])cc2)nc2ccccc2c1=O)c1ccc(F)cc1,5 µM (active),–
CN(C)c1ccc(C=Nc2cncc3ccccc23)cc1,0.889 µM (active),–
Cc1sc(NC(=O)c2ccco2)c(C(c2cccnc2)N2CCN(c3ccc(F)cc3)CC2)c1C (configuration not stated),–,-16.3% (inactive)
COc1cccc(NC(=O)CSc2nnc(-c3ccc(C)cc3)o2)c1,14.1 µM (active),–
Cc1cc(C(=O)Nc2ccc(Br)cn2)sc1C,2.5 µM (active),–
COc1ccc(-c2nc(-c3cccnc3)no2)cc1,3.97 µM (active),–
Cn1c2ccccc2c(=O)c2cc(NCCCN3CCOCC3)ccc21,17.7 µM (active),–
Oc1ccc(/C=C/c2c(F)cccc2F)c2cccnc12,9.96 µM (active),–
COc1ccc(/C=C/C(=O)O/N=C(\N)c2ccccn2)cc1OC,14.1 µM (active),–

Compound,Potency,activation
COc1cccc(/C=C/c2cnc3ccccc3n2)c1OC,0.397 µM (active),–
COc1ccc(-c2cnc(-c3cccnc3)o2)cc1,15.8 µM (active),–
O=c1c2ccccc2oc2ccc(-c3ccc4cc[nH]c4c3)cc12,1.26 µM (active),–
CCCC(=O)Oc1ccc2[nH]c(C(=O)c3cc4ccccc4[nH]3)cc2c1,6.28 µM (active),–
COc1cc2cc(C)c(SCC(=O)N3CCOCC3)nc2cc1OC,–,2.87% (inactive)
COc1ccccc1NC(=O)CSc1nnc(-c2ccccc2)o1,2.5 µM (active),–
CCCCCn1ncc2c3sc(C)cc3n(C)c2c1=O,12.5 µM (active),–
COc1ccc(-c2cc3cc(F)ccc3cn2)cc1,2.23 µM (active),–
O=C(CSc1nnc(-c2ccc(O)cc2)o1)Nc1ccccc1Br,14.1 µM (active),–
Cc1cc(C(=O)COC(=O)C23CC4CC(CC(O)(C4)C2)C3)c(C)n1C,14.1 µM (active),–
COc1ccc(C2CC(c3c(O)cc(C)oc3=O)=NCCS2)c(OC)c1 (configuration not stated),11.2 µM (active),–
O=S(=O)(c1ccc2ccccc2c1)N1CCN(S(=O)(=O)c2c(F)cccc2F)CC1,14.1 µM (active),–
C=C1C(c2ccc(C)cc2)=CCc2cc(C)cc(C)c21,5 µM (active),–
O=C1CCc2cc(NS(=O)(=O)c3ccccc3)cc3c2N1CCC3,–,12.5% (inactive)
Cc1ccc(C(=O)Cn2c3c(sc2=N)CCCC3)cc1,0.141 µM (active),–
CCn1c(=O)n(CC)c2cc(S(=O)(=O)N3CCC(c4ccccc4)CC3)ccc21,–,-24.6% (inactive)
CN(C)c1cccc(-c2nnc(N3CCC(C(N)=O)CC3)s2)c1,4.99 µM (active),–
CCOc1ccc2oc(C(=O)Nc3nccs3)c(C)c2c1,2.23 µM (active),–
